ROMK mod = modulators of human ROMK potassium channel | P48048 | Tet-inducible ROMK, thallium flux fluorescence; actives lie on both sides | B-score at 10 µM | 130,000 tested, 2% active;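 active = signal ratio slope over the read window, or its plate-corrected B-score, at least 3 SD from the plate mean, either direction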;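 also: B-score of the F/F0 ratio slope over 7 to 12 s after thallium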
Target sequence (P48048 whole entry, looked up): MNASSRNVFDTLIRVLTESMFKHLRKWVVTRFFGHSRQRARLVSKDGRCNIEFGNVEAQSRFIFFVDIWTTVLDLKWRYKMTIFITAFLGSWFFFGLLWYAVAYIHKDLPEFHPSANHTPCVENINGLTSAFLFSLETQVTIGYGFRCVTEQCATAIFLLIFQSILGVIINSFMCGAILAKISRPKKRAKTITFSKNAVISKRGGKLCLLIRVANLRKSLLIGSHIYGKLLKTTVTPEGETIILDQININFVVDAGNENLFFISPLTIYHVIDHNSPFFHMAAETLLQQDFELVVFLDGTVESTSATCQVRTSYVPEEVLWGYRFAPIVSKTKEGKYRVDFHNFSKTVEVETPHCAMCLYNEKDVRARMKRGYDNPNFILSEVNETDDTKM
S1P4 antagonist = human S1P4 receptor antagonism | O95977 | S1P4-expressing cells, antagonist mode, reporter read-out | inhibition, % at 4.98 µM | 220,000 tested, 0.26% active | AID 1510; in the data active = inhibition above about 29%;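 also: 0% = wells stimulated with agonist and 100% = vehicle wells without agonist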
Cl transport mod = KCC2 (human) Cl- transport modulation; Q9H2X9; KCC2 cells, thallium flux FluoZin-2 fluorescence; B-score of Tl+ flux slope (higher = more flux/activation; lower = inhibition) at 10 µM; 190,000 tested, 2.2% active; AID 1456;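 active = thallium flux slope and its plate-corrected score both differing from the plate sample mean at a set confidence after two filtering rounds, in either direction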;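 also: slope of fluorescence scaled to starting intensity during 10 to 20 s after thallium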
S1P4 ag = activates the human S1P4 receptor | S1P4-expressing cell line, agonist reporter assay | activation, % at 4.98 µM | 220,000 tested, 0.35% active | O95977; in the data active = activation above about 11%;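 also: 0% = DMSO vehicle and 100% = reference agonist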
S1P3 antagonist = antagonists of human S1P3 receptor. Q99500. CHO S1P3 NFAT-BLA reporter, FRET fluorescence, antagonist mode. inhibition, % at 4.98 µM. 170,000 tested, 0.27% active. AID 485;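 active = inhibition above the plate cutoff, the mean inhibition of test wells on that plate plus 3 SD, cut at about 28% in these data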;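 also: cells challenged with S1P at its EC80 of 0.8 µM; blue over green emission ratio from cleaved BLA substrate after 4 h stimulation; 0% = S1P-stimulated wells and 100% = unstimulated DMSO-only wells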
RAM network inh = yeast RAM network inhibition; S. cerevisiae dse1pr::URA3 reporter, 5-FOA growth OD615, 2 d; analog-sensitive cbk1-as2 kinase mutant strain; inhibition, % at 50 µM; 190,000 tested, 1.8% active; AID 868;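 active = inhibition above a set limit, 3 SD over mean compound inhibition, cut at about 8.4% in these data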;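 also: 0% = DMSO-only wells with no growth and 100% = 10 µM 1-NA-PP1 full growth; inhibition rescues growth on 5-FOA so higher OD means more RAM inhibition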
S1P4 antag conf = human S1P4 antagonism, confirmation. shares compounds with S1P4 antagonist. S1P4-expressing cell line, antagonist mode, reporter read-out. inhibition, % at 4.98 µM. 520 tested, 71% active. AID 1524; in the data active = inhibition above about 30%
S1P1 antag = blocks human S1P1, counter-screen for S1P4 antagonists | shares compounds with S1P4 antagonist | cell-based S1P1 antagonist counterscreen, inhibition | inhibition, % at 4.98 µM | 520 tested, 37% active | AID 1564; in the data active = inhibition above about 40%;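 also: receptor stimulated with S1P near its EC80; 0% = agonist stimulated wells and 100% = vehicle only wells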
Numbers without * were called inactive; . = no result given. Rows were chosen to be rich in hits. Some 5.1% of all compounds tested hit in one or more screens of this group.

SMILES | ROMK mod | S1P4 antagonist | Cl transport mod | S1P4 ag | S1P3 antagonist | RAM network inh | S1P4 antag conf | S1P1 antag
C/C(=N\NC(=O)COc1ccc(C)cc1Br)c1cc([N+](=O)[O-])cs1 | -0.295 | 11.5 | 1.73 | 2.1 | 11.4 | 1.6 | . | .
CS(=O)(=O)c1ncc(Cl)c(C(=O)Nc2ccc3ccccc3c2)n1 | -1.77 | 40.9* | -1.94 | -2.9 | 0.1 | 2.4 | 118.5* | 54.1*
CC(=O)N1CCc2c(sc(NC(=O)c3ccc([N+](=O)[O-])o3)c2C#N)C1 | -0.0798 | 33.4* | -0.358 | 0.2 | 1.7 | 1.8 | 82.0* | 33.7
CC1CCCC(C)N1C(=O)CSc1nnnn1Cc1ccccc1 (stereo not given) | 0.583 | 91.7* | -2.63 | 1.3 | -18.4 | -0.1 | 1.5 | -1.5
CC(/C=N/NC(=O)c1sc(N)nc1C)=C\c1ccccc1 | 0.17 | -13.2 | 0.067 | -0.3 | -10.3 | 3.3 | . | .
COc1ccc(N(C(=O)CCl)C(C(=O)NCCc2ccccc2)c2cccs2)cc1 (stereo not given) | -3.78 | 29.9* | -0.196 | 0.4 | -7.7 | 1.2 | 99.1* | 15.5
C=CCn1c(Cc2cccs2)nnc1SCC(=O)c1cccc(Br)c1 | . | -14.2 | -2.47 | 2.3 | -64.3 | 1.4 | . | .
CN(C)c1ccc(/C=N\NC(=O)c2cccc3cc[nH]c23)cc1 | 0.773 | 9.3 | -1.04 | 1.6 | 0.3 | . | . | .
O=c1ccsn1Cc1ccccc1 | -2.23 | 33.2* | -3.23 | -0.5 | -22.4 | -0.7 | 36.5* | 15.5
Cc1ccsc1/C=N/NC(=O)c1ccncc1 | 0.917 | -12.9 | 0.67 | 2.5 | -27.5 | 0.5 | . | .
COC(=O)c1ccc(OC(=O)c2ccc(OC)cc2)c(OC)c1 | -0.503 | -6.5 | -0.21 | -2.1 | -3.5 | -0.4 | . | .
Cc1cc2c(c(N3CCOCC3)n1)C(=O)OC2 | 0.365 | 35.5* | 1.04 | -0.5 | . | 1.1 | -3.3 | -1.1
CC1=NNC(=O)/C1=C\c1cn(-c2ccccc2)nc1-c1ccc(F)cc1 | 0.0128 | 29.7* | -0.374 | -0.8 | -2.2 | 2.3 | 109.6* | 17.7
CN(C)c1ccc(CNC(=O)C2CCC(CNc3c(N4CCCCC4)c(=O)c3=O)CC2)cc1 (stereo not given) | -0.0187 | 13.3 | -0.0729 | 0.5 | -10.6 | . | . | .
S=C(Nc1cccc2ccccc12)N1CCN(c2ncccn2)CC1 | . | -0.3 | 0.0328 | 1.2 | . | 2.0 | . | .
Cc1ccccc1CS(=O)(=O)c1nnc([C@H](Cc2ccccc2)NC(=O)OC(C)(C)C)o1 | -0.927 | 71.1* | . | -1.7 | . | 5.4 | 108.3* | 34.1
C=CCc1ccccc1OCC(O)CN1CCN(C(=O)OCC)CC1 (stereo not given) | . | -1.4 | -0.564 | 1.6 | -3.7 | 0.1 | . | .
Cc1[nH]c2ccccc2c1/C=N/Nc1nc2ccccc2[nH]1 | -0.677 | 49.8* | -0.125 | 1.2 | 22.8 | . | 56.8* | 26.8
CCCN(CC1CC1)C(=O)COC(=O)c1[nH]c(C)c(C(=O)OCC)c1C | 0.0515 | -5.7 | -0.965 | 1.4 | . | 1.6 | . | .
CCOc1ccc(C(=O)C(CCC(CN(C)C)C(=O)c2ccc(OCC)cc2)CN(C)C)cc1 (stereo not given) | . | 42.5* | 0.987 | -2.7 | 12.7 | -0.4 | 109.6* | 52.0*
Cn1cc([N+](=O)[O-])c(C(=O)Nc2cc(Oc3ccccc3)cc([N+](=O)[O-])c2)n1 | 0.00134 | 37.1* | -0.394 | 0.4 | -11.1 | 5.1 | 111.4* | -3.1
O=C(NC(=S)Nc1ccc(NC(=O)c2ccco2)cc1)c1ccccc1 | . | -2.8 | -1.1 | 3.4 | 16.0 | 2.4 | . | .
COc1ccc(C(=O)C(CN2CCOCC2)c2ccccc2)cc1 (stereo not given) | 0.0181 | 45.0* | 0.159 | -2.6 | . | 2.2 | 30.6* | 19.4
CCC(c1nnnn1CCc1ccccc1)N1CCN(C(=O)c2ccco2)CC1 (stereo not given) | 0.0944 | 33.4* | . | -1.6 | -19.5 | 1.4 | 6.8 | 18.1
Nc1cccc2c1C(=O)N(C(=O)c1cccc(S(=O)(=O)N3CCCC3)c1)C2=O | -0.978 | 31.4* | -0.65 | -1.0 | . | 0.5 | 18.4 | 22.8
